# Where “and” joins values, the source holds several entries; their conditions need not be identical. Equal values may be shown once. Where a name gives a salt, the structure may show the parent alone. Among all 5,800 compounds or so, about 620 (11%) showed activity. This is one part of a sample in which actives are shown more often than they occur. A number with no mark means an inactive call.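 Rule for the calls: active = score above a cut-off or among the top three wells of a plate; in these data no inactive exceeds 0.85.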
# Test system: primary human hepatic stellate cells (donor 1)
# Test: scaled lipid accumulation score (0 = DMSO-like, 1 = nortriptyline-like); higher = stronger HSC inactivation (lipid re-accumulation), active = hit call of the paper
# Settings: 48 h
# [1] = library stock concentration: 3.33 mM
# [2] = library stock concentration: 10 mM
# [3] = library stock concentration: 1 mM
structure (smiles),measurement,setting,value
Cn1c(Nc2ccc(C(F)(F)F)cc2)nc2cc(Oc3ccnc(-c4ncc(C(F)(F)F)[nH]4)c3)ccc21,scaled lipid accumulation score,library stock concentration: 80 uM,≤ -0.001
same,scaled lipid accumulation score,library stock concentration: 400 uM,≤ -0.003
same,scaled lipid accumulation score,library stock concentration: 2 mM,0.037
same,scaled lipid accumulation score,[1],0.031
same,scaled lipid accumulation score,[2],0.077 and 0.031
O=C1Cc2c([nH]c3ccc(Br)cc23)-c2ncccc2N1 [1-Azakenpaullone],scaled lipid accumulation score,[1],0.405
same,scaled lipid accumulation score,[2],0.808
CCCCCCCCCCCCCCCCOCC(COP(=O)([O-])OCC[N+](C)(C)C)OC (stereo unspecified) [1-Hexadecyl-2-methylglycero-3 PC],scaled lipid accumulation score,[3],0.043
COc1cc(C[C@@H](CO)[C@H](CO)Cc2ccc(O)c(OC)c2)ccc1O,scaled lipid accumulation score,[2],0.022
NC[C@@H]1O[C@H](c2ccccc2)Cc2c1ccc(O)c2O,scaled lipid accumulation score,[2],≤ 0
NC[C@H]1c(c2C[C@@H]([C@]3(C4)CC(CC45)CC(C5)C3)O1)ccc(O)c2O.Cl,scaled lipid accumulation score,[2],1.19 (active)
NC[C@@H]1O[C@H](C23CC4CC(CC(C4)C2)C3)Cc2c1ccc(O)c2O,scaled lipid accumulation score,[2],0.438
COc1ccc(C2CC(=O)c3c(O)cc(OC4OC(COC5OC(C)C(O)C(O)C5O)C(O)C(O)C4O)cc3O2)cc1OC (stereo unspecified) [Methyl-Hesperidin],scaled lipid accumulation score,[1],≤ 0
same,scaled lipid accumulation score,[2],≤ 0
CCCCC/C=C\C/C=C\C/C=C\C/C=C\CCCC(=O)OC(COCCCCCCCCCCCCCCCC)COP(=O)([O-])OCC[N+](C)(C)C (stereo unspecified) [Arachidonoyl PAF C-16],scaled lipid accumulation score,[3],≤ 0
CC1CCN(CCCC(=O)c2ccc(F)cc2)CC1 [Melperone hydrochloride],scaled lipid accumulation score,[2],0.058
"Cl.O[Si](CCCN1CCCCC1)(c1ccc(F)cc1)C1CCCCC1 (stereo unspecified) [Hexahydro-sila-difenidol hydrochloride, p-fluoro analog]",scaled lipid accumulation score,[2],0.956 (active)
CC1CCN(CCCC(=O)c2ccc(F)cc2)CC1,scaled lipid accumulation score,[2],≤ 0
O=C(c1ccc(F)cc1)C1CCN(CCCCc2ccccc2)CC1 [4-(4-Fluorobenzoyl)-1-(4-phenylbutyl)-piperidine oxalate],scaled lipid accumulation score,[2],0.378
CC1CCN(CCCC(=O)c2ccc(F)cc2)CC1 [Metylperon],scaled lipid accumulation score,[2],≤ 0
C[C@H]1[C@H](C)CC[C@]2(C(=O)O)CC[C@]3(C)C(=CC[C@@H]4[C@@]5(C)CC[C@H](O)C(C)(C)[C@@H]5CC[C@]43C)[C@H]12 [Ursolic acid],scaled lipid accumulation score,,0.053
C[C@H]1[C@H](C)CC[C@]2(C(=O)O)CC[C@]3(C)C(=CC[C@@H]4[C@@]5(C)CC[C@H](O)C(C)(C)[C@@H]5CC[C@]43C)[C@H]12 [Ursolic Acid],scaled lipid accumulation score,[1],0.013
same,scaled lipid accumulation score,[2],≤ 0
O=C1CC2(CCCC2)CC(=O)N1CCNCC1COc2ccccc2O1 (stereo unspecified),scaled lipid accumulation score,[2],≤ 0 and 0.017
CCCCC1C(=O)CCC2C(CC=CCCCC(=O)O)C(=O)CC12 (stereo unspecified) [Bicyclo Prostaglandin E2],scaled lipid accumulation score,[3],≤ 0
C=C(NC(=O)C(=C)NC(=O)c1csc(C2=N[C@@H]3c4csc(n4)[C@H]4NC(=O)c5csc(n5)[C@H]([C@](C)(O)[C@@H](C)O)NC(=O)[C@H]5CSC(=N5)/C(=C/C)NC(=O)[C@H]([C@@H](C)O)NC(=O)c5csc(n5)[C@]3(CC2)NC(=O)[C@H](C)NC(=O)C(=C)NC(=O)[C@H](C)NC(=O)[C@H]([C@@H](C)CC)N[C@@H]2C=Cc3c([C@H](C)O)cc(nc3[C@H]2O)C(=O)O[C@@H]4C)n1)C(N)=O [Thiostrepton],scaled lipid accumulation score,,1.19 (active)
COP(=O)(OC)OC(c1ccc(Cl)cc1)P(=O)(OC)OC (stereo unspecified),scaled lipid accumulation score,[2],≤ -0.001
COc1cc(C[C@H]2COC(=O)[C@@H]2Cc2ccc(O)c(OC)c2)ccc1O [Matairesinol],scaled lipid accumulation score,[3],≤ 0
CC1(C)CC(=O)c2c(ccc(C(=O)CC(N)CO)c2N)O1 (stereo unspecified),scaled lipid accumulation score,[2],1.03 (active)
CO/N=C(\C(=O)N[C@@H]1C(=O)N2C(C(=O)O)=C(CSc3nc(=O)c(O)nn3C)CS[C@H]12)c1csc(N)n1 [Ceftriaxone sodium trihydrate],scaled lipid accumulation score,library stock concentration: 3.1 mM,≤ 0
same,scaled lipid accumulation score,[2],≤ -0.027 and 0.254
CO/N=C(\C(=O)N[C@@H]1C(=O)N2C(C(=O)O)=C(CSc3nc(=O)c(O)nn3C)CS[C@H]12)c1csc(N)n1 [Ceftriaxone sodium],scaled lipid accumulation score,[2],≤ 0
N#Cc1c(-c2ccccc2)no[n+]1[O-] [Furoxan],scaled lipid accumulation score,library stock concentration: 26.7 mM,1 (active)
CCCCCC[C@@H]([C@@H](C)O)n1cnc2c(N)ncnc21 (racemic),scaled lipid accumulation score,library stock concentration: 18 mM,0.052
CC1(C)CCC(CN2CCN(c3ccc(C(=O)NS(=O)(=O)c4ccc(NCC5CCOCC5)c([N+](=O)[O-])c4)c(Oc4cnc5[nH]ccc5c4)c3)CC2)=C(c2ccc(Cl)cc2)C1,scaled lipid accumulation score,[1],≤ -0.009
same,scaled lipid accumulation score,[2],≤ 0
O=C1c2ccccc2-c2nc3nnnn3nc21 [PDK1/Akt/Flt Dual Pathway Inhibitor],scaled lipid accumulation score,[1],0.462
O=S(c1ccccc1)c1ccc2nnnn2n1 (stereo unspecified),scaled lipid accumulation score,[2],1.3 (active)
COC(=O)C1=CO[C@@H](O)[C@@H]2C(CO)=CC[C@H]12 [Genipin],scaled lipid accumulation score,[1],≤ 0
same,scaled lipid accumulation score,[2],0.019 and ≤ -0.028
CC(C)(C)C(=O)Oc1ccc(S(=O)(=O)Nc2ccccc2C(=O)NCC(=O)O)cc1 [Sivelestat sodium salt hydrate],scaled lipid accumulation score,[2],≤ -0.055
O=C(NOCC1CC1)c1cc(Br)c(F)c(F)c1Nc1ccc(I)cc1Cl,scaled lipid accumulation score,[2],≤ 0
Br.NC(=O)C(c1ccccc1)(c1ccccc1)[C@@H]1CCN(CCc2ccc3c(c2)CCO3)C1,scaled lipid accumulation score,[2],0.88 (active)
c1ccc(C(O[C@@H]2CCCN(CCc3ccc4c(c3)OCO4)C2)c2ccccc2)cc1 [Zamifenacin fumarate],scaled lipid accumulation score,[2],0.194
CC(C)(C(=O)O)c1ccc(C(O)CCCN2CCC(C(O)(c3ccccc3)c3ccccc3)CC2)cc1 (stereo unspecified),scaled lipid accumulation score,[2],≤ 0
CC(C)(C(=O)O)c1ccc(C(O)CCCN2CCC(C(O)(c3ccccc3)c3ccccc3)CC2)cc1 (stereo unspecified) [Fexofenadine hydrochloride],scaled lipid accumulation score,[2],≤ -0.07 and 0.008
NC(=O)C(c1ccccc1)(c1ccccc1)[C@@H]1CCN(CCc2ccc3c(c2)CCO3)C1,scaled lipid accumulation score,[2],0.413
CC(C)(C(=O)O)c1ccc(C(O)CCCN2CCC(C(O)(c3ccccc3)c3ccccc3)CC2)cc1 (stereo unspecified) [Fexofenadine HCl],scaled lipid accumulation score,,≤ 0
same,scaled lipid accumulation score,[1],≤ 0
same,scaled lipid accumulation score,[2],0.057
OC(CCN1CCCC1)(c1ccccc1)C1CCCCC1 (stereo unspecified) [Procyclidine hydrochloride],scaled lipid accumulation score,,0.092
same,scaled lipid accumulation score,library stock concentration: 6.2 mM,0.569
same,scaled lipid accumulation score,[2],0.484
Br.NC(=O)C(c1ccccc1)(c1ccccc1)[C@@H]1CCN(CCc2ccc3c(c2)CCO3)C1 [Darifenacin HBr],scaled lipid accumulation score,[2],1.03 (active)
NC(=O)C(c1ccccc1)(c1ccccc1)[C@@H]1CCN(CCc2ccc3c(c2)CCO3)C1 [Darifenacin HBr],scaled lipid accumulation score,[1],≤ 0
CCCC(=O)Oc1ccc2[nH]c(C(=O)c3cc4ccccc4[nH]3)cc2c1 [PDGF Receptor Tyrosine Kinase Inhibitor II],scaled lipid accumulation score,[1],≤ 0
CC(C)(C)OC(=O)N1CCC(OCc2nc(-c3ccncc3)no2)CC1,scaled lipid accumulation score,[3],0.013
N#Cc1ccc(NCCNCC(=O)N2CCC[C@H]2C#N)nc1 [NVP DPP 728 dihydrochloride],scaled lipid accumulation score,[2],≤ 0
CN1CC[C@]23c4ccccc4N[C@H]1[C@]21CCN(C)[C@H]3Nc2ccccc21 [Calycanthine],scaled lipid accumulation score,,0.246
CCCC/C=C\CCCCCCCC(=O)OC [Myristoleic Acid methyl ester],scaled lipid accumulation score,[3],≤ 0
Cn1cnc(=N)c2[nH]cnc21 [3-Methyladenine],scaled lipid accumulation score,[1],≤ 0
same,scaled lipid accumulation score,[2],≤ 0
CCCCC/C=C\C\C=C/C=C/C=C/[C@@H](SC[C@H](NC(=O)CC[C@H](N)C(=O)O)C(=O)NCC(=O)O)[C@@H](O)CCCC(=O)O [Leukotriene C4],scaled lipid accumulation score,library stock concentration: 100 uM,≤ -0.021
Fc1ccc(C(OCCCc2cnc[nH]2)c2ccc(F)cc2)cc1,scaled lipid accumulation score,[2],0.81
Cc1nc2c(c(=O)[nH]1)CSCC2,scaled lipid accumulation score,[2],≤ -0.001
CCCCC/C=C\C/C=C\C/C=C\C/C=C\CCCC(=O)O[C@H](COCCCCCCCCCCCCCCCC)COP(=O)([O-])OCC[N+](C)(C)C [Arachidonoyl-PAF],scaled lipid accumulation score,[3],≤ -0.021
O=C1Cc2c([nH]c3ccc(Br)cc23)-c2ccccc2N1 [Kenpaullone],scaled lipid accumulation score,[3],≤ 0
same,scaled lipid accumulation score,[1],≤ 0
same,scaled lipid accumulation score,[2],≤ -0.055 and 0.348
"CN1C(=O)/C(=C2\Nc3ccccc3\C2=N\O)c2ccc(Br)cc21 [GSK-3 Inhibitor IX, Control, MeBIO]",scaled lipid accumulation score,[1],1.07 (active)
COC(=O)C(N)CS (stereo unspecified) [Mecysteine hydrochloride],scaled lipid accumulation score,[2],≤ 0
O=C(O)CCC/C=C\C[C@@H]1[C@@H](/C=C/[C@@H](O)C2Cc3ccccc3C2)[C@@H](F)C[C@@H]1O,scaled lipid accumulation score,[3],≤ 0
CC(=O)OCC1=C(C(=O)O)N2C(=O)[C@@H](NC(=O)CSc3ccncc3)[C@H]2SC1 [Cephapirin sodium],scaled lipid accumulation score,library stock concentration: 4.5 mM,≤ -0.001
same,scaled lipid accumulation score,[2],≤ 0
CCOC(=O)c1ccc(N=Nc2ccc(O)c(CC(=O)O)c2)cc1,scaled lipid accumulation score,[3],≤ 0
CC#CCC(C)[C@H](O)/C=C/[C@@H]1[C@H]2C/C(=C/CCCC(=O)O)C[C@H]2C[C@H]1O (stereo partly drawn) [5-cis Iloprost],scaled lipid accumulation score,[3],0.135
